Active and inactive are the calls of the source.
Experiments:
[1] = binders of probe aFSTL3 on microarray, primary screen, stem cell growth factor project, biochemical, small-molecule microarray, fluorescence 635/667 (AID 1064); details: higher = more signal;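 note: measures binding of the biotinylated anti-FSTL3 antibody to printed compounds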
[2] = binders from COS7 lysate, DM2A8 probe, primary screen, torsin A project, cell lysate, small-molecule microarray, fluorescence 635/667 (AID 1065); details: higher = more signal, COS7 lysate expressing mutant human TOR1A
[3] = binders of probe aFGF2 on microarray, primary screen, stem cell growth factor project, biochemical, small-molecule microarray, fluorescence 635/667 (AID 1067); details: higher = more signal;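 note: measures binding of biotinylated aFGF2 protein to printed compounds on slides; z-score merges feature fluorescence and signal-to-noise across triplicate slides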
[4] = binders of probe aFGF10 on microarray, primary screen, stem cell growth factor project, biochemical, small-molecule microarray, fluorescence 635/667 (AID 1071); details: higher = more signal;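 note: score merges 667 nm spot intensity and signal to noise from triplicate slides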
[5] = target: Neurogenic locus notch homolog protein 2 (Homo sapiens) (UniProt Q04721); experiment: Notch2 binders on small-molecule microarrays, primary screen, biochemical, small-molecule microarray, 635 nm fluorescence, stem cell growth factors (AID 1073); details: Notch2 binding, higher = more signal
[6] = target: Pro-neuregulin-1, membrane-bound isoform (Homo sapiens) (UniProt Q02297); experiment: NRG1 binders on small-molecule microarrays, primary screen, psychiatric disease protein project, biochemical, small-molecule microarray, fluorescence 635/667 (AID 1075); details: NRG1 binding, 635 nm fluorescence, higher = more signal;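 note: score combines 667 nm spot fluorescence with signal to noise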
Pro-neuregulin-1, membrane-bound isoform (Homo sapiens), sequence (Q02297 whole entry, looked up, the tested form may be a part, canonical isoform): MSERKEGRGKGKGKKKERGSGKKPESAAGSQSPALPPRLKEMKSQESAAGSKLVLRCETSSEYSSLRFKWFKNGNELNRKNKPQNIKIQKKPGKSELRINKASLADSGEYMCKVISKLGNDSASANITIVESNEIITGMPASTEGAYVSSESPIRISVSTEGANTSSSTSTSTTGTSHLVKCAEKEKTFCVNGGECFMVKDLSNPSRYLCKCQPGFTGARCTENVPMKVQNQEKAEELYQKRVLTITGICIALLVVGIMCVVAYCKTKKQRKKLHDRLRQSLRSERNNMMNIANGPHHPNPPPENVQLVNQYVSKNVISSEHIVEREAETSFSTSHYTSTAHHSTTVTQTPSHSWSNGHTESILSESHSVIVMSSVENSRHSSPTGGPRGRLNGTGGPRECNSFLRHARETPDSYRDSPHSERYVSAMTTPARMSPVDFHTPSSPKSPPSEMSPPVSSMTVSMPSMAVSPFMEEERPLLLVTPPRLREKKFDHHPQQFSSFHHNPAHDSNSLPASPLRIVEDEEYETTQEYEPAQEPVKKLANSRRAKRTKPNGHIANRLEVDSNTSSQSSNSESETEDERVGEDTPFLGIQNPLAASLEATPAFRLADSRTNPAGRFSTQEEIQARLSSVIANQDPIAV

[7] = tested on: Neuregulin-1 EGF-like domain; experiment: binders of neuregulin-1 EGF-like domain, primary screen, biochemical, small-molecule microarray, 635 nm fluorescence (AID 1081); details: small-molecule microarray binding, higher = more signal;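 note: binding of the protein to compounds printed on small-molecule microarray slides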
[8] = FRG1 promoter luciferase signal modulators, primary screen, FRG1 inhibition for FSHD, cell-based, C2C12 myotubes, firefly/Renilla luciferase, luminescence (AID 1084); details: higher = more signal, called active from +8 up or from −8 down
[9] = binders of probe aFST on microarray, primary screen, stem cell growth factor project, biochemical, small-molecule microarray, fluorescence 635/667 (AID 1086); details: higher = more signal;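 note: score merges 667 nm fluorescence with signal-to-noise of each printed compound spot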
[10] = binders of probe aHhip on microarray, primary screen, stem cell growth factor project, biochemical, small-molecule microarray, fluorescence 635/667 (AID 1087); details: higher = more signal;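 note: score merges spot fluorescence at 667nm with spot signal to noise ratio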
[11] = tested on: PRMT1 (protein arginine N-methyltransferase 1); experiment: PRMT1 binders on small-molecule microarrays, primary screen, biochemical, small-molecule microarray, 635 nm fluorescence (AID 1088); details: small-molecule microarray binding, higher = more signal;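 note: binding of Prmt1 protein to compounds spotted on small-molecule microarray slides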
[12] = yeast growth modulation, basal conditions, primary screen, YJM789 clinical isolate, OD600, 24 h (AID 1089);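 note: growth of clinical yeast isolate S. cerevisiae YJM 789 seeded 1000 cells per well; test concentration not given here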; details: S. cerevisiae YJM789 growth, higher = more signal, called active from +8 up or from −8 down
[13] = fission yeast growth modulation, primary screen, strain 972, OD600, 24 h, no modulator (AID 1090);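 note: basal condition with compound alone and no growth modifier present; test concentration not given here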; details: S. pombe 972 growth, higher = more signal, called active from +8 up or from −8 down
[14] = S. cerevisiae growth modulation with rapamycin, primary screen, strain BY4716, OD600, 96 h (AID 1091); details: higher = more signal, called active from +8 up or from −8 down; note: test concentration not given here
[15] = target: Torsin-1A-interacting protein 2 (Homo sapiens) (UniProt Q8NFQ8); experiment: LULL1 binders on small-molecule microarray, primary screen, cell lysate, human LULL1 lysate, 635/667 nm fluorescence (AID 1092); details: hLULL1 lysate binding, 635 nm fluorescence, higher = more signal;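 note: probe is lysate of COS7 cells overexpressing human LULL1; score merges per-feature 667 nm fluorescence with signal-to-noise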
Torsin-1A-interacting protein 2 (Homo sapiens), sequence (Q8NFQ8 whole entry, looked up): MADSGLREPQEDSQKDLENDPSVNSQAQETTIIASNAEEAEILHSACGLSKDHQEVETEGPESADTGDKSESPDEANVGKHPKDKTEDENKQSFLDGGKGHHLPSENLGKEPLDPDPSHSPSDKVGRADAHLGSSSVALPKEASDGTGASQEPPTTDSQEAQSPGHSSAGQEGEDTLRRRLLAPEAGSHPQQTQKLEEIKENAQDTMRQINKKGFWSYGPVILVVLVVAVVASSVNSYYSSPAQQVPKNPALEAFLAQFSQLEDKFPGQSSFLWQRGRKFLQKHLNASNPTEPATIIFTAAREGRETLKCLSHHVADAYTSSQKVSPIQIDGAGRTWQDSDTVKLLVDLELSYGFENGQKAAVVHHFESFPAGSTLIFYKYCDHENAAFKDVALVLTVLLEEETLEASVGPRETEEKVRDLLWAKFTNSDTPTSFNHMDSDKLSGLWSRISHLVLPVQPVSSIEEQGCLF

[16] = E. coli growth modulation, two-sided OD650, primary screen, E. coli filamentation project, strain DRC41, 24 h (AID 1093); details: OD650, 24 h, higher = more signal, called active from +8 up or from −8 down;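 note: MC1000 strain lacking acrAB efflux and sulA so SOS filamentation is blocked; test concentration not given here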
[17] = small-molecule microarray binders of probe aLefty2, primary screen, biochemical, biotinylated probe, 635/667 nm fluorescence (AID 1094); details: higher = more signal;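 note: score merges spot fluorescence near 667 nm with spot signal-to-noise ratio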
[18] = tested on: Noggin (protein binding on small-molecule microarray); experiment: Noggin binders on small-molecule microarray, primary screen, biochemical, 635/667 nm fluorescence (AID 1095); details: 635 nm fluorescence, higher = more signal;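 note: score merges 667 nm feature fluorescence with signal to noise over triplicate slides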
[19] = target: Neurogenic locus notch homolog protein 3 (Homo sapiens) (UniProt Q9UM47); experiment: NOTCH3 binders on small-molecule microarray, primary screen, biochemical, 635/667 nm fluorescence (AID 1096); details: NOTCH3 binding, 635 nm fluorescence, higher = more signal
Neurogenic locus notch homolog protein 3 (Homo sapiens), sequence (Q9UM47 whole entry, looked up): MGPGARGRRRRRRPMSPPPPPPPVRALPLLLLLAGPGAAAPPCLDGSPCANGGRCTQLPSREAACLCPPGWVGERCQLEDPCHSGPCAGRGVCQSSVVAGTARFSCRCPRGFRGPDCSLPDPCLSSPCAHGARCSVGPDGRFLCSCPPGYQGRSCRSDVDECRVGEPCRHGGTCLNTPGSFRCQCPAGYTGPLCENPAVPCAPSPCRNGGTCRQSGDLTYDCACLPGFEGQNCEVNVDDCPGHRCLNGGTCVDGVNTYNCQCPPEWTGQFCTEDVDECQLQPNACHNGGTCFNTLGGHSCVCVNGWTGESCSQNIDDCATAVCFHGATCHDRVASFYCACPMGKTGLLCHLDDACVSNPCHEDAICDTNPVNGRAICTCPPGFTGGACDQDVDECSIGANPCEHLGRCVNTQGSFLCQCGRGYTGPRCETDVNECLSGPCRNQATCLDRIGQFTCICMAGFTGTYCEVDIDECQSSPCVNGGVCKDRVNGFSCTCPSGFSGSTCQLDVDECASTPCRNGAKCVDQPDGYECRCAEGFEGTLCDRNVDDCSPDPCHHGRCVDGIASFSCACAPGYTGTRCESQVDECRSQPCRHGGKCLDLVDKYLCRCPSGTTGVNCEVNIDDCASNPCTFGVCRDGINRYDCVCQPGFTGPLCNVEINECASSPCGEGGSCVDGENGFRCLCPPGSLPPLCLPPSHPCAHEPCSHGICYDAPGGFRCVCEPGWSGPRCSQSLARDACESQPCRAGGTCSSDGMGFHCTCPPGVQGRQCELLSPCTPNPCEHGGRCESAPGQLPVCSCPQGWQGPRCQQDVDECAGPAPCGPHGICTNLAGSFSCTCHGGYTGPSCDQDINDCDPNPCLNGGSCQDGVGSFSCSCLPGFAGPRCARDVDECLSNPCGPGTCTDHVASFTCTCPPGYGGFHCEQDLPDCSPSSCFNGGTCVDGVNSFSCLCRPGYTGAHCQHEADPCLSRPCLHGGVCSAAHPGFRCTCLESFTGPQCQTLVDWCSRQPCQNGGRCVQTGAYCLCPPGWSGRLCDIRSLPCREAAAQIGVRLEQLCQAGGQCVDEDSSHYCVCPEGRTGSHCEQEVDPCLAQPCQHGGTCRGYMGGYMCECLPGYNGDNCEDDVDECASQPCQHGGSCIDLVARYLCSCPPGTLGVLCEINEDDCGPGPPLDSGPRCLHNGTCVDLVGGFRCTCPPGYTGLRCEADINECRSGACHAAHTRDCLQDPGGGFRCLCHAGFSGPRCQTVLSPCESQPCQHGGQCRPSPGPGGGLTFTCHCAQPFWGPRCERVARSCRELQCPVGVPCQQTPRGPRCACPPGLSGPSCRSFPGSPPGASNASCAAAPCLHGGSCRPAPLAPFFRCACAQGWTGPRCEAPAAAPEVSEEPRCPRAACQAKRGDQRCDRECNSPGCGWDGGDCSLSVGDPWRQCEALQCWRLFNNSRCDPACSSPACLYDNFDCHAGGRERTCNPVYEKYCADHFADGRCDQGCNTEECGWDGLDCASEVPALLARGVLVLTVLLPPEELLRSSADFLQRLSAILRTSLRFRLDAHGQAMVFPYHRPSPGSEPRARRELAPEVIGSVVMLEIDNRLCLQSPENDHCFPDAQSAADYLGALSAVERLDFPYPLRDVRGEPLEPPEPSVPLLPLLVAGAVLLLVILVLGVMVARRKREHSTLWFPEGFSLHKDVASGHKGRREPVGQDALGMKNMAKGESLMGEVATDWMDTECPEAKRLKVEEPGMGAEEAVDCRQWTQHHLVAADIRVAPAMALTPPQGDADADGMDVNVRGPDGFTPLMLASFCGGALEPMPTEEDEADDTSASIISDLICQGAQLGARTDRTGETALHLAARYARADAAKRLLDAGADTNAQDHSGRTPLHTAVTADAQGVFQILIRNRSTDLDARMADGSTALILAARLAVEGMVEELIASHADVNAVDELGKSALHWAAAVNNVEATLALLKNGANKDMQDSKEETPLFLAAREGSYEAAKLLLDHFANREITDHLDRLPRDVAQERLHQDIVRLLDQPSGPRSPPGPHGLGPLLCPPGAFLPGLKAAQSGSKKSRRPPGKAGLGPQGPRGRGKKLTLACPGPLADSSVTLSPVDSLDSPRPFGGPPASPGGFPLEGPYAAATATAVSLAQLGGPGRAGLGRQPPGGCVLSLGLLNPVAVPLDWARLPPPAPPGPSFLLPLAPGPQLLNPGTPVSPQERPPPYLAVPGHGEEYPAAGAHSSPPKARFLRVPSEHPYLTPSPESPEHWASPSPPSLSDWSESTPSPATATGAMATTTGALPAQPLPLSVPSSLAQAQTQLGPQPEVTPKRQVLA

[20] = small-molecule microarray binders of probe aEGFR, primary screen, biochemical, biotinylated probe, 635/667 nm fluorescence (AID 1097); details: higher = more signal;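 note: probe is a biotinylated anti-EGFR antibody binding compounds printed on slides; score combines fluorescence near 667 nm and signal to noise of each spot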

## CCOC(=O)C[C@H]1[C@H](OC(=O)c2ccc(-c3ccccc3)cc2)[C@@H](NC(=O)C2CCCCC2)c2cc(OCCCO)ccc2N1C(=O)Cc1ccc(OC)cc1
[1]
  composite z-score: -0.114
[2]
  composite z-score: 0.279
[3]
  composite z-score: -0.0369
[4]
  composite z-score: 0.0887
[5]
  composite z-score: 0.215
[6]
  composite z-score: 0.157
[7]
  composite z-score: -0.481
[8]
  z-score: -0.054 (inactive)
[9]
  composite z-score: 0.241
[10]
  composite z-score: 0.0722
[11]
  composite z-score: 0.405
[12]
  z-score: -0.253 (inactive)
[13]
  z-score: -0.0766 (inactive)
[14]
  z-score: 0.214 (inactive)
[15]
  composite z-score: 0.852
[16]
  z-score: -0.884 (inactive)
[17]
  composite z-score: -0.141
[18]
  composite z-score: -0.141
[19]
  composite z-score: 0.375
[20]
  composite z-score: -0.114

## COC(=O)C1=CC(c2ccc(CO)cc2)=CC(C2CC2)N(Cc2cc3c(cc2Br)OCO3)C=C1C(=O)OC (stereo not given)
[1]
  composite z-score: 0.131
[2]
  composite z-score: 1.64
[3]
  composite z-score: 0.214
[4]
  composite z-score: 1.25
[5]
  composite z-score: 1.66
[6]
  composite z-score: 1.97
[7]
  composite z-score: 1.15
[8]
  z-score: -2.56 (inactive)
[9]
  composite z-score: 0.559
[10]
  composite z-score: 0.0278
[11]
  composite z-score: 1.54
[12]
  z-score: -0.644 (inactive)
[13]
  z-score: -2.47 (inactive)
[14]
  z-score: -2.01 (inactive)
[15]
  composite z-score: 2.87
[16]
  z-score: 0.841 (inactive)
[17]
  composite z-score: 0.479
[18]
  composite z-score: 0.092
[19]
  composite z-score: 1.11
[20]
  composite z-score: 0.46

## CN1C2C=C(c3ccc(CO)cc3)C(C3C(=O)N(C(N)=O)C(=O)C32)C1C1CC1 (stereo not given)
[1]
  composite z-score: -0.153
[2]
  composite z-score: 0.103
[3]
  composite z-score: -0.146
[4]
  composite z-score: -0.0401
[5]
  composite z-score: -0.161
[6]
  composite z-score: 0.0413
[7]
  composite z-score: 0.663
[8]
  z-score: 0.567 (inactive)
[9]
  composite z-score: -0.0595
[10]
  composite z-score: -0.201
[11]
  composite z-score: 0.132
[12]
  z-score: -1.07 (inactive)
[13]
  z-score: -0.257 (inactive)
[14]
  z-score: 1.2 (inactive)
[15]
  composite z-score: -0.0967
[16]
  z-score: 0.214 (inactive)
[17]
  composite z-score: -0.178
[18]
  composite z-score: -0.4
[19]
  composite z-score: -0.607
[20]
  composite z-score: -0.201

## COCCOC(=O)N1C(=O)[C@@]2(c3cc(C#CCCO)ccc31)[C@H](c1ccc(O)cc1)N1[C@H](c3ccccc3)[C@H](c3ccccc3)OC(=O)[C@H]1[C@@H]2C(=O)NC[C@H](O)c1ccccc1
[1]
  composite z-score: -0.0825
[2]
  composite z-score: 0.332
[3]
  composite z-score: -0.0271
[4]
  composite z-score: 0.589
[5]
  composite z-score: 0.163
[6]
  composite z-score: 1.25
[7]
  composite z-score: 1.29
[8]
  z-score: -1.69 (inactive)
[9]
  composite z-score: 0.0962
[10]
  composite z-score: -0.0645
[11]
  composite z-score: 1.53
[12]
  z-score: 1.08 (inactive)
[13]
  z-score: 0.933 (inactive)
[14]
  z-score: 3.26 (inactive)
[15]
  composite z-score: 2.15
[16]
  z-score: 1.76 (inactive)
[17]
  composite z-score: -0.195
[18]
  composite z-score: 0.697
[19]
  composite z-score: 1.03
[20]
  composite z-score: -0.103

## O=C1NC(=O)C2C1C=CC(C(O)C(O)CO)N2Nc1ccccn1 (stereo not given)
[1]
  composite z-score: -0.304
[2]
  composite z-score: -0.0729
[3]
  composite z-score: -0.154
[4]
  composite z-score: 0.383
[5]
  composite z-score: 0.864
[6]
  composite z-score: 0.548
[7]
  composite z-score: 0.515
[8]
  z-score: -0.708 (inactive)
[9]
  composite z-score: 0.0126
[10]
  composite z-score: -0.191
[11]
  composite z-score: 0.635
[12]
  z-score: -0.517 (inactive)
[13]
  z-score: 0.294 (inactive)
[14]
  z-score: -0.73 (inactive)
[15]
  composite z-score: 0.541
[16]
  z-score: -1.02 (inactive)
[17]
  composite z-score: -0.343
[18]
  composite z-score: 0.349
[19]
  composite z-score: 0.32
[20]
  composite z-score: 0.0713

## CC1CC/C=C\[C@H]2OC34C=CCN(CCN5CCOCC5)C(=O)[C@H]3N(C(CO)C(C)C)C(=O)[C@@H]4C2C(=O)O1 (stereo not given in full)
[1]
  composite z-score: -0.0695
[2]
  composite z-score: 0.949
[3]
  composite z-score: -0.133
[4]
  composite z-score: -0.528
[5]
  composite z-score: -0.916
[6]
  composite z-score: 1.77
[7]
  composite z-score: 0.907
[8]
  z-score: -0.363 (inactive)
[9]
  composite z-score: -0.249
[10]
  composite z-score: -0.069
[11]
  composite z-score: 1.42
[12]
  z-score: -0.662 (inactive)
[13]
  z-score: -0.145 (inactive)
[14]
  z-score: -0.188 (inactive)
[15]
  composite z-score: 3.2
[16]
  z-score: -0.651 (inactive)
[17]
  composite z-score: -0.109
[18]
  composite z-score: 0.122
[19]
  composite z-score: 0.398
[20]
  composite z-score: -0.0332

## COc1cccc(C)c1NC(=O)O[C@H]1[C@H](OC(=O)Nc2ccccc2-c2ccccc2)[C@@H](OC(=O)Nc2ccccc2-c2ccccc2)[C@@H](OC)O[C@@H]1CO
[1]
  composite z-score: -0.182
[2]
  composite z-score: 0.968
[3]
  composite z-score: 0.141
[4]
  composite z-score: 1.17
[5]
  composite z-score: 1.61
[6]
  composite z-score: 1.74
[7]
  composite z-score: 1.38
[8]
  z-score: 0.945 (inactive)
[9]
  composite z-score: 1.64
[10]
  composite z-score: 0.053
[11]
  composite z-score: 1.53
[12]
  z-score: 3.84 (inactive)
[13]
  z-score: 2.59 (inactive)
[14]
  z-score: 3.5 (inactive)
[15]
  composite z-score: 3.54
[16]
  z-score: -0.692 (inactive)
[17]
  composite z-score: 0.0426
[18]
  composite z-score: 1.36
[19]
  composite z-score: 0.542
[20]
  composite z-score: 0.0059

## O=C1O[C@H](c2ccccc2)[C@H](c2ccccc2)N2[C@H]1[C@@H](C(=O)N1CCCCCCC1)[C@]1(C(=O)Nc3ccc(C#CCCO)cc31)[C@H]2c1ccc(O)cc1
[1]
  composite z-score: 3.79
[2]
  composite z-score: 2.62
[3]
  composite z-score: 0.978
[4]
  composite z-score: 1.4
[5]
  composite z-score: 1.79
[6]
  composite z-score: 2.79
[7]
  composite z-score: 1.42
[8]
  z-score: -1.1 (inactive)
[9]
  composite z-score: 3.34
[10]
  composite z-score: 1.7
[11]
  composite z-score: 1.54
[12]
  z-score: 0.6 (inactive)
[13]
  z-score: -0.36 (inactive)
[14]
  z-score: 1.45 (inactive)
[15]
  composite z-score: 5.04
[16]
  z-score: 2.08 (inactive)
[17]
  composite z-score: 1.78
[18]
  composite z-score: 0.731
[19]
  composite z-score: 1.02
[20]
  composite z-score: 1.38

## COC(=O)[C@]1(Cc2ccccc2N=[N+]=[N-])N=C(c2ccc(OCCCO)cc2)O[C@@H]1c1ccccc1CN=[N+]=[N-]
[1]
  composite z-score: 0.736
[2]
  composite z-score: 1.08
[3]
  composite z-score: 0.052
[4]
  composite z-score: 0.728
[5]
  composite z-score: 0.632
[6]
  composite z-score: 1.06
[7]
  composite z-score: 1.16
[8]
  z-score: -2.25 (inactive)
[9]
  composite z-score: 0.484
[10]
  composite z-score: 0.176
[11]
  composite z-score: 1.56
[12]
  z-score: -0.141 (inactive)
[13]
  z-score: 0.708 (inactive)
[14]
  z-score: 36.8 (active)
[15]
  composite z-score: 2.25
[16]
  z-score: -0.763 (inactive)
[17]
  composite z-score: 0.021
[18]
  composite z-score: 1.23
[19]
  composite z-score: 0.963
[20]
  composite z-score: 0.0258

## C=C(CC1([C@@H](NP(=O)(c2ccccc2)c2ccccc2)[C@H]2C[C@@H]2CCCC)CC1)c1cccc(OC)c1
[1]
  composite z-score: 0.511
[2]
  composite z-score: -0.411
[3]
  composite z-score: 0.112
[4]
  composite z-score: 0.343
[5]
  composite z-score: 1.47
[6]
  composite z-score: 0.0917
[7]
  composite z-score: 0.737
[8]
  z-score: 1.5 (inactive)
[9]
  composite z-score: 1.66
[10]
  composite z-score: 0.579
[11]
  composite z-score: -0.155
[12]
  z-score: 0.557 (inactive)
[13]
  z-score: 0.832 (inactive)
[14]
  z-score: 1.82 (inactive)
[15]
  composite z-score: 1.66
[16]
  z-score: -0.768 (inactive)
[17]
  composite z-score: 0.179
[18]
  composite z-score: -0.239
[19]
  composite z-score: 0.36
[20]
  composite z-score: -0.0563

From PubChem BioAssay
